Source: PubChem
E coli growth-1: E. coli V3065 growth inhibition, primary screen, counter-screen for AddAB inhibitor project, absorbance, OD600 | inhibition, % at 11.9 µM | 18 h | 0.27% of 330,000 active | AID 449728, 2010;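 active = inhibition above the campaign's mean inhibition across all tested compounds plus 3 SD, cut at about 9.9% in these data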;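 note: uninfected addAB+ strain grown without phage in ampicillin broth; 0% = DMSO wells and 100% = ciprofloxacin 0.95 µg/ml wells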
phage Ecoli inh: growth loss of phage-infected E. coli, primary screen, RecBCD inhibitor project, absorbance, with phage, HTS; AID 651602, 2012; inhibition, % at 11.9 µM; 0.26% of 360,000 active; in the data active = inhibition above about 11%
Tat export inh: E. coli Tat export inhibitors, primary screen, MC4100, TorA-mCherry reporter, fluorescence, single point | inhibition, % at 10 µM | 0.036% of 340,000 active;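 active = mean replicate inhibition at least 50% and at least half of replicates individually reaching 50%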;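 note: exported cargo escapes ClpAP degradation while cytoplasmic cargo is degraded and loses fluorescence; 0% = median of neutral control wells and 100% = median of NaSCN control wells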
AddAB inh: growth inhibition of E. coli expressing H. pylori AddAB, primary screen, AddAB inhibitor project, absorbance. inhibition, % at 11.9 µM. 0.29% of 330,000 active. AID 435030, 2010; in the data active = inhibition above about 12%;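 note: 0% = vehicle wells of infected cells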
E coli growth-2: E. coli growth inhibition, primary screen, OD600. Escherichia coli growth, 23 h; hits give low values. OD600 absorbance (concentration not given with the values). 0.21% of 330,000 active;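 active = OD600 absorbance below the run mean of sample wells minus 3.6 SD, in any replicate, cut at about 0.56 in these data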
RecBCD conf: growth loss of phage-infected RecBCD+ E. coli, confirmation, RecBCD inhibitor project, absorbance, E. coli V66, T4 gene 2 phage | inhibition, % at 11.9 µM | 45% of 890 active | shares compounds with phage Ecoli inh | E. coli V66 + T4 2- phage, growth OD | AID 651982, 2013;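 active = mean inhibition over triplicates exceeding the hit threshold derived in the original primary screen, cut at about 11% in these data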
Ecoli viability: E. coli viability inhibition, counter-screen for RecBCD inhibitor project, absorbance, high throughput; inhibition, % at 11.9 µM; shares compounds with phage Ecoli inh; AID 651983, 2013; 29% of 890 active; absorbance (OD) growth; in the data active = inhibition above about 20%;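 note: E. coli strain V66 grown with compound alone and no phage infection; 0% = bacteria with DMSO vehicle only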
AddAB counter: growth loss of phage-infected AddAB-carrying E. coli, confirmation, counter-screen for RecBCD inhibitor project, absorbance, E. coli V3065, T4 phage; AID 651984, 2013; shares compounds with phage Ecoli inh; inhibition, % at 11.9 µM; 45% of 890 active; E. coli expressing H. pylori AddAB + T4 phage, OD growth; gene 2 mutant T4, recBCD-deleted host;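 active = mean inhibition above the solvent-only control wells' mean plus 3 SD, cut at about 22% in these data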;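 note: higher means less bacterial growth from phage killing when AddAB is blocked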
An asterisk follows results filed as active. Sampled rows, rich in hits. Any-hit rate of the full collection: about 0.5%.

What do the screens show for `CC1(C)OC(=O)C(=NNc2ccccc2)C(=O)O1`?
E coli growth-1: -3; phage Ecoli inh: 1; Tat export inh: -3; AddAB inh: 3

Results for CC(=NN1CCN(C2c3ccccc3-c3ccccc32)CC1)c1ccncc1 ?
E coli growth-2: 0.75

What do the screens show for `CCOC(=O)c1sc2ncn(N=Cc3ccc(O)cc3)c(=O)c2c1C`?
E coli growth-2: 0.69

Results for CC(=NNC(N)=O)c1cc(Cl)cc(Cl)c1O ?
E coli growth-2: 0.68

Results for C/C(C=NNC(=O)c1ccc(Cn2cc([N+](=O)[O-])cn2)o1)=C\c1ccccc1 ?
E coli growth-2: 0.68

What do the screens show for `CSC1SCC2C(=O)N(C)C(C(C)C)C(=O)OCC(NC(=O)c3cnc4ccccc4n3)C(=O)NC(C)C(=O)N(C)C1C(=O)N(C)C(C(C)C)C(=O)OCC(NC(=O)c1cnc3ccccc3n1)C(=O)NC(C)C(=O)N2C` (stereo not drawn)?
phage Ecoli inh: 99*; Tat export inh: 37; RecBCD conf: 89*; Ecoli viability: 92*; AddAB counter: 81*

Results for CCN1CCN(c2ccc(NC(=O)c3ccc([N+](=O)[O-])o3)cc2Cl)CC1 ?
phage Ecoli inh: 21*; Tat export inh: 7; E coli growth-2: 0.54; RecBCD conf: 16*; Ecoli viability: 18; AddAB counter: 102*

How did C=CCn1c(=O)c(C(=O)NCCc2ccccc2)c(O)c2ccccc21 do in these assays?
E coli growth-1: 13*; phage Ecoli inh: 13*; Tat export inh: 7; AddAB inh: 10; E coli growth-2: 0.65; RecBCD conf: 6; Ecoli viability: 10; AddAB counter: 8

Results for O=C(Nc1ccc(F)cc1)Nc1cc(OCC(F)(F)F)cc(OCC(F)(F)F)c1 ?
E coli growth-1: 3; phage Ecoli inh: 12*; Tat export inh: -6; AddAB inh: 4; E coli growth-2: 0.68; RecBCD conf: 2; Ecoli viability: 3; AddAB counter: 6

How did O=C(O)c1cn(-c2ccc(F)cc2)c2cc(N3CCNCC3)c(F)cc2c1=O do in these assays?
phage Ecoli inh: 99*; Tat export inh: 114*; RecBCD conf: 102*; Ecoli viability: 103*; AddAB counter: 103*

Results for Cc1nnc(NS(=O)(=O)c2ccc(N)cc2)s1 ?
E coli growth-1: 5; phage Ecoli inh: 12*; Tat export inh: -2; AddAB inh: 4; E coli growth-2: 0.63; RecBCD conf: 4; Ecoli viability: 3; AddAB counter: 27*

What do the screens show for `O=c1cc2oc3cc(O)c(O)cc3c(-c3ccccc3O)c-2cc1O`?
Tat export inh: 1; E coli growth-2: 0.72

Results for Cc1sc2cc3c(c(C(=O)c4ccccc4)[n+]2c1C)-c1cccc2cccc-3c12 ?
E coli growth-1: 0; phage Ecoli inh: 3; AddAB inh: 6; E coli growth-2: 0.56

Results for CCc1ccc(NC(=S)Nc2ccc(S(=O)(=O)Nc3ncccn3)cc2)cc1 ?
E coli growth-1: 1; phage Ecoli inh: 12*; Tat export inh: 19; AddAB inh: 3; E coli growth-2: 0.68; RecBCD conf: 1; Ecoli viability: -1; AddAB counter: 6

Results for O=C(NN=Cc1cccc([N+](=O)[O-])c1)c1cccc(Br)c1 ?
E coli growth-2: 0.71

How did Cc1c(Cl)sn(-c2ccc(Cl)cc2)c1=O do in these assays?
phage Ecoli inh: 98*; Tat export inh: inconclusive; E coli growth-2: 0.062*; RecBCD conf: 99*; Ecoli viability: 100*; AddAB counter: 100*

Results for C#CCOCCOCCOCCNc1nc(N2CCN(C(=O)C(C(C)CC)n3cc(C(N)Cc4ccc(O)cc4)nn3)CC2)nc(N2CCN(C(=O)C(C(C)CC)n3cc(C(N)Cc4ccc(O)cc4)nn3)CC2)n1 (stereo not drawn) ?
E coli growth-2: 0.68

What do the screens show for `O=C1c2cccc3c([N+](=O)[O-])ccc(c23)C(=O)N1c1ccccn1`?
E coli growth-1: -2; phage Ecoli inh: 3; Tat export inh: -12; AddAB inh: 1; E coli growth-2: 0.67
